Assay results published in ChEMBL document CHEMBL1961873, “Compounds: GSK PKIS; Assays: Nanosyn kinase panel” (2012).

Target: T1, Homeodomain-interacting protein kinase 4 (Homo sapiens) (UniProt Q8NE63);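 further: values are mean percent inhibition of HIPK4 from the GSK PKIS kinase screen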
T1 sequence (whole entry): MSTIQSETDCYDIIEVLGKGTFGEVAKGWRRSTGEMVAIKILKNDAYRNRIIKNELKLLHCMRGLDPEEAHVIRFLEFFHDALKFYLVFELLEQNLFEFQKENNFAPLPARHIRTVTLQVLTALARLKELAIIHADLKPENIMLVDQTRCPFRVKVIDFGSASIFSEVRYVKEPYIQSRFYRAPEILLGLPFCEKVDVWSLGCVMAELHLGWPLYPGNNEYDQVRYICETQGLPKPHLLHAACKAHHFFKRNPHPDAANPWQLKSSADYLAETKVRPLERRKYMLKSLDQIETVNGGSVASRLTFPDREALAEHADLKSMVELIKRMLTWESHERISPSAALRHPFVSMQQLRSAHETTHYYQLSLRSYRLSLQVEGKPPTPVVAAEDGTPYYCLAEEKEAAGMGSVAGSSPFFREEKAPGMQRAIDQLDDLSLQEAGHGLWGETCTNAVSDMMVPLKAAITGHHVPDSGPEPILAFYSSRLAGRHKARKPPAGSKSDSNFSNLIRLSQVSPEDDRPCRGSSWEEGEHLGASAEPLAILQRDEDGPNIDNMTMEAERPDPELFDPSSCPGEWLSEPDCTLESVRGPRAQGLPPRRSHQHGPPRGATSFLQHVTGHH
Conditions: at 1 µM

Compound	inhibition [%]
Cc1ccc(C(=O)NC2CC2)cc1-c1ccc2[nH]ncc2c1	5.11
OCc1ccc(-c2nc(-c3ccccn3)c(-c3ccc4c(c3)OCO4)[nH]2)cc1	0.79
CC(C)c1ccc2c(c1)NC(=O)/C2=N/Nc1ccc(S(N)(=O)=O)cc1	1.57
CN(C)C(=O)O[C@@H]1CN[C@@H](C#Cc2cc3ncnc(Nc4ccc(OCc5cccc(F)c5)c(Cl)c4)c3s2)C1	0.99
COc1cccc(-n2nc(C)c3c(N/N=C(\C)c4ccncc4)ncnc32)c1	2.79
COC(=O)c1ccc2c(c1)C(=Cc1cc(Br)c(O)c(Br)c1)C(=O)N2	35
Oc1cccc(-c2nc(-c3ccccc3)[nH]c2-c2ccncc2)c1	44.9
NS(=O)(=O)c1ccc(N/N=C2\C(=O)Nc3ccc(Cl)cc32)cc1	7.64
COC(=O)Nc1nc2cc(Oc3ccc(NC(=O)Nc4cccc(Br)c4)cc3)ccc2[nH]1	19.5
COC(=O)c1cncc(/C=C/c2c(C)cc(O)cc2C)c1	6.29
COc1cc(/C=N/Nc2ncnc3c2cnn3C(C)C)ccc1O	19.6
CCS(=O)(=O)c1ccc(OC)c(Nc2nccc(N(C)c3ccc4c(C)n[nH]c4c3)n2)c1	1.15
[O-][S+]1CCN(Cc2ccc(-c3ccc4ncnc(Nc5ccc(OCc6ccccc6)c(Cl)c5)c4c3)o2)CC1	2.27
c1ccc(Cc2nc3ccc(Nc4ncnc5ccccc45)cc3[nH]2)cc1	9.82
CCS(=O)(=O)c1ccc(OC)c(Nc2ncc(-c3cccc(OC)c3)o2)c1	65.7
CCn1c(-c2nonc2N)nc2ccc(F)cc21	3.5
CN(C)c1cc2c(Nc3ccc4c(cnn4Cc4ccccc4)c3)ncnc2cn1	0.89

Compound	inhibition [%]
COc1cc2ncnc(Nc3ccc4c(cnn4Cc4ccccc4)c3)c2cc1OC	0.79
O=C1Nc2ccc(-c3cccnc3)cc2C1=Cc1cc(Br)c(O)c(Br)c1	13.8
COc1cc2ncnc(Nc3ccc(C)c(O)c3)c2cc1OC	9.35
Cc1ccc2c(-c3ccnc(Nc4ccc5c(c4)OCCO5)n3)c(-c3ccc(C(F)(F)F)cc3)nn2n1	-0.85
Cc1ccc2c(-c3ccnc(Nc4cccc(C(F)(F)F)c4)n3)c(-c3ccccc3)nn2n1	13.5
C[C@@H](Oc1cc(-n2cnc3ccc(OC[C@@H](O)CO)cc32)sc1C(N)=O)c1ccccc1Cl	9.28
CN(C)CCCn1c(-c2nonc2N)nc2cnccc21	0.4
CN(c1ccc(NC(=O)Nc2ccc(OC(F)(F)F)cc2)cc1)c1ccnc(Nc2cccc(S(N)(=O)=O)c2)n1	83.6
O=C1Nc2ccccc2/C1=C/Nc1ccc2[nH]c(=O)[nH]c2c1	5.62
Cc1ccc2c(c1)/C(=N/Nc1ccc(S(N)(=O)=O)cc1)C(=O)N2	-0.65
CCCN1CCCC(c2ccc(Nc3nc(Nc4cc(F)ccc4C(N)=O)c4cc[nH]c4n3)c(OC)c2)C1 (stereo not drawn)	84.3
Nc1nccc(-c2c(-c3ccc(F)cc3)nn3cc(C(F)(F)F)ccc23)n1	0.63
NS(=O)(=O)c1ccc(-c2cc3ccncc3cc2OCc2ccccc2)cc1	6.62
NC(=O)c1sc(-n2cnc3ccccc32)cc1OCc1ccccc1Br	7.54
O=S(=O)(CCOCc1ccc(-c2ccc3ncnc(Nc4ccc(OCc5cccc(F)c5)c(Cl)c4)c3c2)o1)c1ccccc1	5.69
Nc1ccc(C#Cc2cncnc2Nc2ccc(OCc3cccc(F)c3)c(Cl)c2)cc1	0.28
ON=C1CCc2cc(-c3nc(C4CCNCC4)[nH]c3-c3ccncc3)ccc21	2.78

Target: Mitogen-activated protein kinase 9 (Homo sapiens) (UniProt P45984);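 further: values are mean inhibition of JNK2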
Sequence (P45984 whole entry, looked up): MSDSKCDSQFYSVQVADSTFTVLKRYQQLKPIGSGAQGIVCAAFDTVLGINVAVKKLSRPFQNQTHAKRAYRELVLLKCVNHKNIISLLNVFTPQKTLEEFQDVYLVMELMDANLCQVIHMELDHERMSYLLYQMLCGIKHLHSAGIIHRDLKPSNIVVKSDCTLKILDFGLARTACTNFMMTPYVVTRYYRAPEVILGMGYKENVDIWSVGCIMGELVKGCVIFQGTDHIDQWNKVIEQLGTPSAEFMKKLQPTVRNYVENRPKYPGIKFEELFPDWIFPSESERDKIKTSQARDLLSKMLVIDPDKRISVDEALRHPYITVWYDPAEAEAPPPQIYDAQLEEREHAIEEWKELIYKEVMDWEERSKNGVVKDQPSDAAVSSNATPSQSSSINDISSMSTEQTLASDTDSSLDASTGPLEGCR
Conditions: at 0.1 µM

Compound	inhibition [%]
Cc1ccc(C(=O)NC2CC2)cc1-c1ccc2[nH]ncc2c1	-0.5
OCc1ccc(-c2nc(-c3ccccn3)c(-c3ccc4c(c3)OCO4)[nH]2)cc1	2.15
CC(C)c1ccc2c(c1)NC(=O)/C2=N/Nc1ccc(S(N)(=O)=O)cc1	0.14
CN(C)C(=O)O[C@@H]1CN[C@@H](C#Cc2cc3ncnc(Nc4ccc(OCc5cccc(F)c5)c(Cl)c4)c3s2)C1	3.81
COc1cccc(-n2nc(C)c3c(N/N=C(\C)c4ccncc4)ncnc32)c1	1.92
COC(=O)c1ccc2c(c1)C(=Cc1cc(Br)c(O)c(Br)c1)C(=O)N2	4.88
Oc1cccc(-c2nc(-c3ccccc3)[nH]c2-c2ccncc2)c1	2.02
NS(=O)(=O)c1ccc(N/N=C2\C(=O)Nc3ccc(Cl)cc32)cc1	3.27
COC(=O)Nc1nc2cc(Oc3ccc(NC(=O)Nc4cccc(Br)c4)cc3)ccc2[nH]1	3.12
COC(=O)c1cncc(/C=C/c2c(C)cc(O)cc2C)c1	-0.35
COc1cc(/C=N/Nc2ncnc3c2cnn3C(C)C)ccc1O	2.63
CCS(=O)(=O)c1ccc(OC)c(Nc2nccc(N(C)c3ccc4c(C)n[nH]c4c3)n2)c1	3.79
[O-][S+]1CCN(Cc2ccc(-c3ccc4ncnc(Nc5ccc(OCc6ccccc6)c(Cl)c5)c4c3)o2)CC1	-0.11
c1ccc(Cc2nc3ccc(Nc4ncnc5ccccc45)cc3[nH]2)cc1	1.51
CCS(=O)(=O)c1ccc(OC)c(Nc2ncc(-c3cccc(OC)c3)o2)c1	3.19
CCn1c(-c2nonc2N)nc2ccc(F)cc21	5.8
CN(C)c1cc2c(Nc3ccc4c(cnn4Cc4ccccc4)c3)ncnc2cn1	2.84

Compound	inhibition [%]
COc1cc2ncnc(Nc3ccc4c(cnn4Cc4ccccc4)c3)c2cc1OC	0.52
O=C1Nc2ccc(-c3cccnc3)cc2C1=Cc1cc(Br)c(O)c(Br)c1	1.52
COc1cc2ncnc(Nc3ccc(C)c(O)c3)c2cc1OC	4.57
Cc1ccc2c(-c3ccnc(Nc4ccc5c(c4)OCCO5)n3)c(-c3ccc(C(F)(F)F)cc3)nn2n1	-0.33
Cc1ccc2c(-c3ccnc(Nc4cccc(C(F)(F)F)c4)n3)c(-c3ccccc3)nn2n1	30.1
C[C@@H](Oc1cc(-n2cnc3ccc(OC[C@@H](O)CO)cc32)sc1C(N)=O)c1ccccc1Cl	-0.38
CN(C)CCCn1c(-c2nonc2N)nc2cnccc21	5.36
CN(c1ccc(NC(=O)Nc2ccc(OC(F)(F)F)cc2)cc1)c1ccnc(Nc2cccc(S(N)(=O)=O)c2)n1	1.46
O=C1Nc2ccccc2/C1=C/Nc1ccc2[nH]c(=O)[nH]c2c1	4.66
Cc1ccc2c(c1)/C(=N/Nc1ccc(S(N)(=O)=O)cc1)C(=O)N2	2.38
CCCN1CCCC(c2ccc(Nc3nc(Nc4cc(F)ccc4C(N)=O)c4cc[nH]c4n3)c(OC)c2)C1 (stereo not drawn)	70.3
Nc1nccc(-c2c(-c3ccc(F)cc3)nn3cc(C(F)(F)F)ccc23)n1	2.4
NS(=O)(=O)c1ccc(-c2cc3ccncc3cc2OCc2ccccc2)cc1	3.39
NC(=O)c1sc(-n2cnc3ccccc32)cc1OCc1ccccc1Br	4.13
O=S(=O)(CCOCc1ccc(-c2ccc3ncnc(Nc4ccc(OCc5cccc(F)c5)c(Cl)c4)c3c2)o1)c1ccccc1	0.13
Nc1ccc(C#Cc2cncnc2Nc2ccc(OCc3cccc(F)c3)c(Cl)c2)cc1	1.88
ON=C1CCc2cc(-c3nc(C4CCNCC4)[nH]c3-c3ccncc3)ccc21	2.05
